Assay outcomes as filed in PubChem.
Hits are enriched below; roughly 1.1% of the tested compounds scored in any of these assays.
A1 inh: caspase 3/7 activation in MEF A1-2A-BIM cells, primary screen, A1 inhibitor project, cell-based, luminescence, HTS; Caspase-Glo 3/7 luminescence, 3 h; percent of clofoctol response, vehicle zero; caspase activation, % (concentration not given with the values); 330,000 tested, 0.066% active;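 active means over half of replicate activation scores above 10%, or exactly half above 10 with the replicate mean above 10; inconclusive means replicate mean below 10 yet half the replicates above 10; inactive means over half of replicates below 10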
A3G deaminase: APOBEC3G DNA deaminase inhibitors, primary screen, biochemical, fluorescence, single-stranded DNA substrate, uHTS; DNA dC->dU-editing enzyme APOBEC-3G (Homo sapiens), Q9HC16; recombinant A3G, ssDNA deamination FAM/TAMRA fluorescence; inhibition, % at 20 µM; 330,000 tested, 0.28% active; AID 493012, 2011;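 active means inhibition of at least 40% at 20 µM, with no more than 30% in the related APOBEC3A deaminase screen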
Target sequence (Q9HC16 whole entry, looked up): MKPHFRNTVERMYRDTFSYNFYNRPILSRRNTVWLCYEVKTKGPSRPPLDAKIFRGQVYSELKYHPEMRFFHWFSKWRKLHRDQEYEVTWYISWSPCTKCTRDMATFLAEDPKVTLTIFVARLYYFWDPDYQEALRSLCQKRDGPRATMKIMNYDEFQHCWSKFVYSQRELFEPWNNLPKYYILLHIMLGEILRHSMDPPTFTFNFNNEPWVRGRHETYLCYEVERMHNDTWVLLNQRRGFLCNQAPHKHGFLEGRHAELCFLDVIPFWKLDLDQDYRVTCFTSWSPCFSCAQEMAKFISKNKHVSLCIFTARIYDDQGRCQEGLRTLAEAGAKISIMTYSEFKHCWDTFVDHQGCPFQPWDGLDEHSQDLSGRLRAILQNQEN
APOBEC3A inh: APOBEC3A ssDNA deaminase inhibitors, primary screen, selectivity assay for APOBEC3G inhibitor project, biochemical, FAM/TAMRA oligo cleavage fluorescence. 330,000 tested, 0.41% active. recombinant A3A, FAM/TAMRA ssDNA deamination fluorescence. DNA dC->dU-editing enzyme APOBEC-3A (Homo sapiens), P31941. inhibition, % at 20 µM. AID 493011, 2011;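 active means at least 40% inhibition at 20 µM here, with at most 30% in a related deaminase screen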
MIN6 prolif: inducers of MIN6 beta-cell proliferation, primary screen, ATP luminescence, uHTS; proliferation, % at 10 µM; MIN6 cells proliferation, ATPlite luminescence, 48 h; cells starved in 0.2% serum; 100% = growth in 10% serum; 330,000 tested, 0.29% active;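 active means compounds whose signal lies at least 3.5 SD above the mean of all wells on their plate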
A3G conf: APOBEC3G deaminase inhibitor retest, confirmation, biochemical, fluorescence, single-stranded DNA substrate, single concentration. 890 tested, 72% active. recombinant A3G ssDNA deaminase, UDG/FAM-TAMRA fluorescence. AID 493152, 2011. inhibition, % at 20 µM. shares compounds with A3G deaminase;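 active means inhibition reaching a set limit in any replicate at 20 µM, the limit being 80% of the first screen's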
UDG ctr A3G: E. coli UDG inhibitors, confirmation, counter-screen for APOBEC3G inhibitor project, biochemical, single concentration, fluorescence, FAM/TAMRA oligo | inhibition, % at 20 µM | AID 504715, 2011 | UDG counterscreen | 710 tested, under 10 active | shares compounds with A3G deaminase;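 active means compounds giving 40% or more inhibition at 20 µM in any one of the three replicates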;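 further: inhibitors lower the FAM signal released by uracil excision and alkaline cleavage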
Target sequence (P12295 whole entry, looked up): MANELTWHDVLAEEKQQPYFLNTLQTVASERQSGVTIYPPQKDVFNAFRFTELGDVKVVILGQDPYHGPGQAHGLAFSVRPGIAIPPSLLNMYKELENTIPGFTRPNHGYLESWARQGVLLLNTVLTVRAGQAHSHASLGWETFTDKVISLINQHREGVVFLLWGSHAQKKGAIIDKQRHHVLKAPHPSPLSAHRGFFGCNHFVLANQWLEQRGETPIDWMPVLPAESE
Large screens that a line does not name were inactive (follow-up assays come after a bar, where shown).

C=CCNC(=S)NNC(=O)c1ccc(OCCC)cc1	none
CCC(=O)/C=C1\Sc2ccc(OC)cc2N1CCO	none
O=c1c2ccccc2sn1-c1ccc(S(=O)(=O)N2CCCC2)cc1	A3G deaminase 78 | A3G conf 83
CCCn1c(N)c(C(=O)CSc2nnc(Cc3cccs3)n2C2CC2)c(=O)n(C)c1=O	none
CC(Cc1c[nH]c2ccccc12)C(=O)O (stereo not drawn)	A3G deaminase 40 | A3G conf 45
CCSC1=NC2(CCCCC2)Nc2sc3c(c21)CCCC3	A3G deaminase 59 | A3G conf 39
CCC(C)NC(=O)C1CCN(S(=O)(=O)c2cc([N+](=O)[O-])ccc2Cl)CC1 (stereo not drawn)	none
Cc1c(NS(=O)(=O)c2ccccc2)c(=O)n(-c2ccccc2)n1C	none
Cn1c(-c2cc3c(C(F)(F)F)nn(C)c3s2)n[nH]c1=S	A3G deaminase 53 | A3G conf 77 | UDG ctr A3G inactive
Cc1nc([N+](=O)[O-])cn1-c1nc2ccccn2c1[N+](=O)[O-]	none
C=C(C)C(=O)Nc1cccc(C2=NOC3(C2)C[C@@H](C(N)=O)N(C(=O)/C=C/C=C/C)C3)c1 (stereo partly drawn)	A3G deaminase 89 | A3G conf 93 | UDG ctr A3G inactive
CC1CCC2(CC1)NC(=S)N(C(C)(C)C)N2 (stereo not drawn)	A3G deaminase 51 | A3G conf 24 | UDG ctr A3G inactive
Cc1ccc(-n2sc3ccccc3c2=O)cc1S(=O)(=O)N1CCCCC1	A3G deaminase 75 | A3G conf 73
COc1ccccc1/C=C/C=N/n1c(-c2ccccn2)n[nH]c1=S	A3G deaminase 45 | A3G conf 88 | UDG ctr A3G inactive
O=C(CNC(=O)c1cccc(F)c1)OCC(=O)N1CCN(C(=O)c2ccco2)CC1	none
CC[C@H](C)[C@H](NC(N)=O)C(=O)Nc1ccc(OC)c(Cl)c1	none
Cc1cc(NC(=O)CSc2nnc(C)n2-c2ccccc2C)no1	none
COc1ccccc1C(=O)N/C(=C\c1cn(C)c2ccccc12)C(=O)N1CCCC1	none
Cc1ccc(C(c2nnnn2CS(=O)(=O)c2ccc(C)cc2)N2CCN(c3ncccn3)CC2)cc1 (stereo not drawn)	A3G deaminase 71 | A3G conf inactive
C/C(=N\NC(=O)C(=O)N/N=C(\C)c1cccc(O)c1)c1cccc(O)c1	A3G deaminase 58 | A3G conf inactive
O=C(OCC(=O)N1CCN(c2ccccc2)CC1)c1cccs1	none
Cc1cc(S(=O)(=O)N2CCCC2)ccc1OCC(=O)N1CCOCC1	none
CC[n+]1c(/C=C/c2ccc(N(C)C)cc2)ccc2ccccc21	none (no result: A3G deaminase, APOBEC3A inh, MIN6 prolif)
Cc1ccnc(NC(=O)c2ccc(OCC3CCCO3)cc2)c1 (stereo not drawn)	none
CNC(=O)c1cc(S(=O)(=O)Nc2ccc3c(c2)OCO3)ccc1C	none
O=c1c2ccccc2sn1-c1ccc(S(=O)(=O)N2CCCCC2)cc1	A3G deaminase 64 | A3G conf 65 | UDG ctr A3G inactive
CCOc1ccccc1NC(=O)C1CCN(C(=O)C2CC(=O)N(c3ccc(C)cc3)C2)CC1 (stereo not drawn)	none
CC(=O)c1sc2nsc(SCCN3CCOCC3)c2c1N	A3G deaminase 62 | A3G conf 59 | UDG ctr A3G inactive
C=C(C)C(=O)Nc1cccc(C2=NOC3(C2)C[C@H](C(N)=O)N(C(=O)CC#N)C3)c1 (stereo partly drawn)	A3G deaminase 74 | A3G conf 73
S=c1[nH]nc(-c2ccncc2)n1/N=C/C=C/c1ccccc1	A3G deaminase 63 | A3G conf 90 | UDG ctr A3G inactive
Cc1cccc(C)c1Nc1ncnc(N)c1[N+](=O)[O-]	none
COCCCn1c(-c2ccc(Cl)cc2)n[nH]c1=S	A3G deaminase 49 | A3G conf 58 | UDG ctr A3G inactive
O=C(O)c1ccccc1Nc1cc(Cl)c2nonc2c1[N+](=O)[O-]	none
CSS(=O)(=O)c1cccc2cccnc12	A3G deaminase 78 | A3G conf 77 | UDG ctr A3G inactive
COc1ccc(CC(=S)N2CCOCC2)cc1	A3G deaminase 45 | A3G conf 41 | UDG ctr A3G inactive
O=C(/C=C/c1cc[n+](CC(=O)c2ccc3cccc4c3c2CC4)cc1)c1ccc2cccc3c2c1CC3	A3G deaminase 54 | A3G conf 55
COc1ccccc1NS(=O)(=O)c1ccc(/C=C/C(=O)O)cc1	none
C/C=C/C=C\C(=O)Nc1cccc(C2=NOC3(C2)C[C@H](C(N)=O)N(C(=O)CC#N)C3)c1 (stereo partly drawn)	none
CCc1ccc(NC(=O)COC(=O)c2nc3nc(C)cc(C)n3n2)cc1	none
Cc1cc(-c2n[nH]c(=S)n2/N=C/C=C/c2ccccc2)n[nH]1	A3G deaminase 46 | A3G conf 72 | UDG ctr A3G inactive
C=C(C)C(=O)Nc1cccc(C2=NOC3(C2)C[C@@H](C(N)=O)N(C(=O)CC(c2ccccc2)c2ccccc2)C3)c1 (stereo partly drawn)	A3G deaminase 70 | A3G conf 71 | UDG ctr A3G inactive
S=c1[nH]nc(-c2ccco2)n1Cc1ccccc1	A3G deaminase 51 | A3G conf 73 | UDG ctr A3G inactive
COc1ccccc1/C(C)=N/Oc1cc(N)cc([N+](=O)[O-])c1	none
Cc1ccc(C)n1-c1nc(=S)[nH][nH]1	A3G deaminase 59 | A3G conf 74 | UDG ctr A3G inactive
CN(CC(=O)Nc1ccccc1Br)C(=O)COc1ccc2ccccc2c1	none
CC(C)CCNC(=O)c1ccc(Cn2c(=S)[nH]c3ccccc3c2=O)cc1	none
CC(C)[C@H](CO)N(Cc1cccc(F)c1)c1nc(Nc2cccc(Cl)c2)c2ncn(C(C)C)c2n1	none
COCC(=O)Oc1c(S(=O)(=O)c2ccccc2)c(C)nn1C(C)(C)C	A1 inh inconclusive, A3G deaminase 93 | A3G conf inactive
COc1cc(/C=N/n2cc(-c3ccccc3)[nH]c2=S)cc(OC)c1O	A3G deaminase 46 | A3G conf 85 | UDG ctr A3G inactive
O=C1C(Cl)=C(NC(=O)c2ccccc2)C(=O)C(Cl)=C1NC(=O)c1ccccc1	A3G deaminase 86 | A3G conf 91
CC(/C=N/n1c(-c2cc(C)[nH]n2)n[nH]c1=S)=C\c1ccco1	A3G deaminase 61 | A3G conf 73 | UDG ctr A3G inactive
Cc1cc(C)c(C#N)c(=N)o1	A3G deaminase 58 | A3G conf 90 | UDG ctr A3G inactive
O=C(Cn1ccc(NC(=O)OCc2ccccc2)nc1=O)NCc1ccc2[nH]ccc2c1	none
Cc1ccc(S(=O)(=O)N(C)C)cc1NC(=O)C(C)OC(=O)c1cc[n+]([O-])cc1 (stereo not drawn)	none
O=C(NNc1ccc(O)cc1)c1ccc(Br)cc1	A3G deaminase 53 | A3G conf inactive | UDG ctr A3G inactive
CC(=O)c1ccccc1NS(=O)(=O)c1cccc2nonc12	none
